Here are results for 96 compounds from PubChem BioAssay AID1209 (Sanford-Burnham Center for Chemical Genomics, 2008).

The campaign covered roughly 190,000 compounds. About 810 (0.43%) were called active. The list comes from a sample in which actives are over-represented; it also holds similar structures and randomly drawn compounds. Unmarked numbers belong to inactive results. No stated cut-off is given here; in the data, active means inhibition above about 50%; inactive means the rest.

The term inhibition denotes the drop in the measured response relative to a control, in per cent.

The target in this experiment is Mannose-6-phosphate isomerase (Homo sapiens) (UniProt P34949). Kind of experiment: MPI enzyme activity inhibition – biochemical, fluorescence intensity, coupled assay, primary screen (AID 1209).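 Further: plate controls were DMSO vehicle for no effect and wells lacking substrate for full effect.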 The conditions noted are these: purified PMI enzyme, at 20 µM, hits give high values.
Mannose-6-phosphate isomerase (Homo sapiens), sequence (P34949 whole entry, looked up): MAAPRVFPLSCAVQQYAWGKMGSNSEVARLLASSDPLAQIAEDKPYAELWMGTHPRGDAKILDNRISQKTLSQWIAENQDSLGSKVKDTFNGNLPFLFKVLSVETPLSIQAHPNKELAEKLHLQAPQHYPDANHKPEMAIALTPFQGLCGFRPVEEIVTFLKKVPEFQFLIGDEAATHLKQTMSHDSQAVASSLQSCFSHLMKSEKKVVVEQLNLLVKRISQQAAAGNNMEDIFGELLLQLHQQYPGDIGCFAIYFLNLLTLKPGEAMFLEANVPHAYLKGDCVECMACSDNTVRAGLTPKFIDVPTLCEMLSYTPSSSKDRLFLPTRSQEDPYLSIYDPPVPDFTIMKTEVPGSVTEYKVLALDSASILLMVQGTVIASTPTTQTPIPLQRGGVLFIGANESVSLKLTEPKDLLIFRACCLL
Regarding `COc1ccc(NS(=O)(=O)c2ccc(N3CCOCC3)c(NC(=O)C(C)C)c2)cc1`, the inhibition was -20%.

On to `CN(CCO)c1cc(N2CCCCC2)c2nonc2c1[N+](=O)[O-]`, for which the inhibition is -0.9%.

In the case of `O=C(CN1CCCCC1)NCCNc1ccc(C(F)(F)F)cc1[N+](=O)[O-]`, the inhibition was 3.9%.

For the compound `CC(=O)c1cnn(-c2cc(Oc3cccc(C)c3)ncn2)c1C`, the inhibition was 16.6%.

In the case of `COc1ccc(N2CCN(S(=O)(=O)c3cccc(C(F)(F)F)c3)CC2)cc1`, the inhibition was -0.4%.

For `CCCCCc1nc2sc3c(c2c(=O)n1N)CCC3`, the inhibition was -5.8%.

Regarding `Cc1ccccc1NC(=O)N1CCC(C(=O)c2ccc(F)cc2)CC1`, the inhibition was -0.8%.

Regarding `O=C(CSc1nc2ccc(S(=O)(=O)N3CCOCC3)cc2[nH]1)N1CCOCC1`, the inhibition was 66% (active).

As for `C=CCOc1cccc(CNc2ccc3[nH]c(=O)[nH]c3c2)c1`, the inhibition is 17.8%.

As for `Cc1ccc(CNC(=O)CCNC(=O)c2ccco2)cc1`, the inhibition was -8.4%.

As for `O=C(NC1CCCCC1)C(c1ccc(O)c(O)c1)N(C(=O)Cn1nnc2ccccc21)c1cccc(O)c1` (stereo unspecified), the inhibition is 47.5%.

As for `CC(C)N(CC#CC(O)(c1ccccc1)c1ccccc1)CCO`, the inhibition is -9.6%.

With `COC(=O)CCC(=O)Nc1cc(S(=O)(=O)Nc2ccc(Cl)cc2)ccc1N1CCOCC1`, the inhibition is 21.8%.

As for `CCN(C(=S)NCc1ccccc1)c1cccc2ccccc12`, the inhibition is 6.3%.

On to `COc1ccc(/C=N\NC(=O)COc2ccc(C(C)(C)C)cc2)cc1Cn1nc(C)cc1C`, for which the inhibition is -2.3%.

Take `Cc1ccc(OC(=O)c2cccc(C(=O)Oc3ccc(C)cc3)n2)cc1`: the inhibition is 11.1%.

In the case of `C=CCOc1ccc(CNc2ccc3[nH]c(=O)[nH]c3c2)cc1OC`, the inhibition is 81.1% (active).

In the case of `Cc1ccc(S(=O)(=O)NCC(=O)N2CCCC2)cc1`, the inhibition is -10.6%.

On to `Cc1cc([N+](=O)[O-])nn1CCCC(=O)Nc1sc2c(c1C(N)=O)CCC(C)C2` (stereo unspecified), for which the inhibition was 9.5%.

`Cc1ccc(S(=O)(=O)N/N=C/c2ccc(OS(=O)(=O)c3ccc(C)c([N+](=O)[O-])c3)cc2)cc1`: the inhibition is 1.6%.

As to `C/C(=C\C(=O)c1cccnc1)Nc1ccc(C(=O)O)cc1`, the inhibition was 81% (active).

Take `COc1ccc(Cn2c(C(F)(F)F)ccc(C(N)=O)c2=O)cc1`: the inhibition is 4.9%.

In the case of `COc1ccc(OC)c(S(=O)(=O)Nc2cccc(C(C)=O)c2)c1`, the inhibition was 4.2%.

On to `Cc1ccc(NC(=O)NC2C(NC(=O)Nc3ccc(C)cc3)N(C)C(=O)N2C)cc1` (stereo unspecified), for which the inhibition was 9.5%.

In the case of `Cc1ccc2c(c1)cc(CN(Cc1ccco1)S(=O)(=O)c1ccccc1)c1nnnn12`, the inhibition is 72.3% (active).

Consider `O=c1c(O)c(-c2ccc(O)cc2O)oc2cc(O)cc(O)c12`, for which the inhibition is -15.2%.

As for `O=c1[nH]c2c(c3c1CCCC3)CCCC2`, the inhibition is 16.2%.

Take `COc1ccc(CN2C(=O)Cc3c2nc(N)c2c(N)nc(N4CCCCC4)c(C#N)c32)cc1`: the inhibition was 40.5%.

For `COc1ccccc1OCC(=O)NNC(=O)c1c(-c2ccccc2Cl)noc1C`, the inhibition is -14.6%.

Consider `COc1cc(C(=O)O/N=C2/C=C(C)C(=O)C=C2C)cc(OC)c1OC`, for which the inhibition was 29.1%.

On to `O=C(Cn1cc(/C=N/NC(=O)c2ccccc2Br)c2ccccc21)Nc1ccc(F)cc1`, for which the inhibition is 5.7%.

For the compound `CCN(CC)C(=O)CSc1nnc(COc2ccc(OC)cc2)n1N`, the inhibition is 1.7%.

Regarding `COc1cc(C(=O)OCC(=O)Nc2c(F)c(F)c(F)c(F)c2F)cc(OC)c1OC`, the inhibition was -2.4%.

Take `COc1ccc(NS(=O)(=O)c2ccc(N3CCCC3)c(NC(=S)Nc3cccc(S(=O)(=O)N(C)C)c3)c2)cc1`: the inhibition was 69.9% (active).

In the case of `Cc1c(Cc2ccc3c(c2)OCO3)sc(NC(=O)c2ccc3ccccc3c2)c1C(N)=O`, the inhibition is 43.1%.

In the case of `CN1CCN(C(=O)c2cnn3c(C(F)F)cc(C4CC4)nc23)CC1`, the inhibition was 9.1%.

Take `COc1ccc2c(c1OC)C(=O)N(c1nccs1)C2`: the inhibition was 6.6%.

As for `Cc1ccc2c(c1)C(=O)CCN2`, the inhibition is -1.2%.

With `O=c1[nH]c2cc3c(cc2cc1C(c1nnnn1CC1CCCO1)N1CCCC1)OCO3` (stereo unspecified), the inhibition was -6.3%.

`O=C(CSc1nc2cc(S(=O)(=O)N3CCOCC3)ccc2o1)Nc1c(F)cccc1F`: the inhibition was 31.9%.

With `Cc1cccnc1NC(=O)C1CCN(S(=O)(=O)c2c(C)noc2/C=C/c2ccco2)CC1`, the inhibition was 50.7% (active).

In the case of `Oc1ccc2ccccc2c1C=Nc1ccc(N2CCOCC2)cc1`, the inhibition was 35.2%.

In the case of `O=C(c1cn[nH]c1)c1cc(F)ccc1O`, the inhibition is 12.2%.

For `CCOC(=O)C1=C(C)N(C)C(=O)NC1c1cc2c(cc1[N+](=O)[O-])OCO2` (stereo unspecified), the inhibition is 35.3%.

Take `Nc1cc2nn(-c3ccccc3)nc2cc1Cl`: the inhibition was 69.4% (active).

As to `COC(=O)c1ccc(C2C(Oc3ccc(OC)cc3)C(=O)N2CCc2ccc(OC)c(OC)c2)cc1` (stereo unspecified), the inhibition is 52% (active).

Take `C[C@]12CC[C@@H]3c4ccc(O)cc4CC[C@H]3[C@@H]1CC[C@@H]2O`: the inhibition is -5.7%.

Turning to `O=C(COC(=O)c1cnccn1)NCc1ccc2c(c1)OCO2`, the inhibition is -15.9%.

On to `CCOc1cc(S(=O)(=O)N2CCCC2)ccc1Cl`, for which the inhibition is -1.7%.

As for `CC(=O)Nc1ccc(S(=O)(=O)N2CC3(C)CC2CC(C)(C)C3)cc1` (stereo unspecified), the inhibition is 12.4%.

For `COC(=O)c1ccc(C2C(Oc3ccccc3)C(=O)N2CCc2ccc(OC)c(OC)c2)cc1` (stereo unspecified), the inhibition was -2.9%.

With `N#C/C(=C\c1ccccc1)C(=O)NC(=O)Oc1ccccc1`, the inhibition was 11.3%.

`O=C(COC(=O)c1cc(Cl)cc(Cl)c1)NCCN1C(=O)CSC1=O`: the inhibition was 55.7% (active).

On to `O=C(Cc1ccc(Cl)cc1Cl)NCC1(N2CCOCC2)CCCCC1`, for which the inhibition is 14.5%.

Consider `O=C(CCc1ccccc1)NC(=S)NCc1ccco1`, for which the inhibition is 7.5%.

Consider `CC1(C)C2CCC1(CS(=O)(=O)N1CCOCC1)C(=O)C2` (stereo unspecified), for which the inhibition was 7.9%.

As for `O=C(NCC(c1ccco1)N1CCN(c2ccccc2F)CC1)OCc1ccccc1` (stereo unspecified), the inhibition is 18%.

`O=C(Cc1ccc(F)cc1)OCC(=O)c1cc2ccccc2o1`: the inhibition was 9%.

Take `O=C1c2ccccc2C(=O)N1CCSc1ncn[nH]1`: the inhibition is -7.4%.

For the compound `O=C(Cc1csc(NC(=O)c2ccccc2)n1)NO`, the inhibition was 67.6% (active).

With `Cc1cc(-c2ccc(N3C(=O)CCC3=O)c(C)c2)ccc1N1C(=O)CCC1=O`, the inhibition was 1.5%.

With `Cc1cc2cc(C=C(C#N)C#N)c(Cl)nc2cc1C`, the inhibition was 20.3%.

For the compound `COc1cccc2c1C(=O)c1ccc3ccccc3c1C2=O`, the inhibition is -43.2%.

On to `CN1C(=S)SC(N(O)C(=O)Nc2cccc3ccccc23)C1(C)C` (stereo unspecified), for which the inhibition is 37.9%.

On to `CC(C)(C)NC(=O)COC(=O)/C=C/c1ccccc1[N+](=O)[O-]`, for which the inhibition was 1.1%.

In the case of `COc1ccc(-c2cc(C(=O)Nc3sc4c(c3C#N)CCCC4)c3ccccc3n2)cc1`, the inhibition was 7.1%.

As to `O=C(N/N=C/c1ccc(N2CCOCC2)o1)c1cccc([N+](=O)[O-])c1`, the inhibition was 79% (active).

In the case of `CCC(C)(C)NC(=O)C(c1ccco1)N(C(=O)c1csnn1)c1cccc(F)c1` (stereo unspecified), the inhibition is -1.3%.

`CCOc1ccccc1CN1CCN(S(=O)(=O)CC)CC1`: the inhibition was 3.5%.

`Cc1cc(=O)c(C(=O)O)cn1Nc1ccc(F)cc1`: the inhibition was -5.7%.

For `O=c1/c(=C\c2cccnc2)sc2nc3ccccc3n12`, the inhibition was 7%.

In the case of `O=C(NCc1ccccc1)NCC12CC3CC(CC(C3)C1)C2`, the inhibition was 1.8%.

Take `Cc1nc2c(C(=O)NCCc3ccccc3Cl)c[nH]n2c(=O)c1Cl`: the inhibition is 2.9%.

Take `NC1=NC(=O)/C(=C\c2ccc(O)c([N+](=O)[O-])c2)S1`: the inhibition is -3.7%.

Take `Cc1ccc(SCc2ccc(C(=O)NCc3ccncc3)cc2)cc1`: the inhibition is 0.9%.

As for `O=C(Nc1nccs1)NC1CCCCC1`, the inhibition was -3%.

Turning to `CCOC(=O)C[n+]1c(C)sc2ccc(OC)cc21`, the inhibition was 3.3%.

In the case of `Cc1ccc(-c2nc3ncccc3o2)cc1NC(=O)COc1ccccc1`, the inhibition was 3.5%.

On to `CCN(C(=S)Nc1cccnc1)c1cccc2ccccc12`, for which the inhibition was 61.2% (active).

Regarding `Cc1ccc(C)c(N(CC(=O)N/N=C/c2ccc(-c3ccc([N+](=O)[O-])cc3)o2)S(=O)(=O)c2ccccc2)c1`, the inhibition was 10.6%.

Take `CCOc1cc(C(=S)N2CCOCC2)ccc1OC`: the inhibition was 3.4%.

For `COc1cccc(CNCCN2CCOCC2)c1OC`, the inhibition is 0.5%.

Regarding `CCOC(=O)C(Nc1ccc2ccccc2c1)C(=O)OCC`, the inhibition was 60.3% (active).

Regarding `CCN(CC)c1ccc(/C=N/N2CCOCC2)c(O)c1`, the inhibition is 19.6%.

Regarding `O=C1CC(c2ccc(O)cc2)Oc2cc(O)cc(O)c21` (stereo unspecified), the inhibition was 11.5%.

Consider `Cc1sc(NC(=O)c2cc(-c3ccccc3)nc3ccccc23)c(C(N)=O)c1C`, for which the inhibition is 17%.

For the compound `CCn1cc([N+](=O)[O-])c(C(=O)Nc2ccn(Cc3ccccc3F)n2)n1`, the inhibition was 8.3%.

As for `COC(=O)C(N)Cc1ccc(O)c(O)c1` (stereo unspecified), the inhibition was 56.9% (active).

Consider `O=C(NCC1CCCO1)C1CC1(c1ccccc1)c1ccccc1` (stereo unspecified), for which the inhibition is 108% (active).

As to `O=c1cc(-c2ccc(O)cc2)oc2c([C@@H]3O[C@H](CO)[C@@H](O)[C@H](O)[C@H]3O)c(O)c([C@@H]3O[C@H](CO)[C@@H](O)[C@H](O)[C@H]3O)c(O)c12`, the inhibition is -0.7%.

Take `COc1cccc(CNc2ccc(N3CCC(C)CC3)cc2)c1OC`: the inhibition was 67.3% (active).

Consider `Cc1nn(Cc2ccc(F)cc2)c(C)c1NC(=O)c1cc2ncc(Br)cn2n1`, for which the inhibition was 6.4%.

Take `COc1cccc(OCc2nc(-c3cccc([N+](=O)[O-])c3)no2)c1`: the inhibition was 4.9%.

As for `Cc1cccc(NC(=O)N(C)Cc2cccs2)c1`, the inhibition was 0.5%.

For `C=CC[n+]1c(/C=C2\C=Cc3cc(C)ccc3N2CC)ccc2ccccc21`, the inhibition was 16.7%.

With `CN(C)S(=O)(=O)c1cccc(C(=O)NCCc2ccccc2)c1`, the inhibition was 3.3%.
